Compound activity as filed in PubChem BioAssay.
TDP1 cell noCPT: qHTS for Inhibitors of human tyrosyl-DNA phosphodiesterase 1 (TDP1): qHTS in cells in absence of CPT; DT40 Tdp1-/- hTDP1 cells, no CPT, ATP luminescence, 48 h; Potency, µM (titrated, usually from 46.2 µM), inactives show at the highest dose activity change, negative = growth inhibition, actives largely listed as inhibitors; actives 15% (n = 420,000); AID 686978, 2013; also: % is scaled to controls: 0 for no effect and ±100 for the full control effect; nearly all actives have a fitted effect of over 55% in size
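No-CPT arm: Tdp1-/-;hTDP1 DT40 cells (400/well) plus compounds, incubated ≥48 hr at 37 °C. Readout CellTiter-Glo luminescence.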
TGFb SMAD3 inh: blocks TGF-b signaling; HepG2 CAGA-GFP TGF-b/SMAD3 reporter, GFP fluorescence, 18 h; TGF-beta stimulated, 500 pg/mL final; Potency, µM (top dose mostly 46.1 µM), inactives show top-dose activity, negative = inhibition, actives largely listed as inhibitors; actives 1.2% (n = 410,000); AID 588855; also: % is scaled to controls: 0 for no effect and ±100 for the full control effect; nearly all actives have a fitted effect of over 65% in size
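Per well, imaged GFP fluorescence of HEPG2 CAGA-GFP cells gives the signal; cells get compound, then TGF-beta (500 pg/mL final), 18 h at 37 degrees C; %Activity versus -TGF-beta and +DMSO controls.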
HT1080-NT tox: kills 2HG-producing HT-1080-NT fibrosarcoma cells. AID 686970. Potency, µM (top dose mostly 46.1 µM), for the others: at the highest dose activity, negative = less viability, hits mostly cytotoxic. actives 1.6% (n = 360,000). HT-1080-NT fibrosarcoma viability, CellTiter-Glo ATP luminescence, 48 h;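 also: NT is the 2HG producing partner of a matched IDH1 knockdown line; 0% = DMSO-treated cells and -100% = media-only wells without cells; nearly all actives have a fitted effect of over 55% in size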
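750 cells/well, RPMI + 5% FBS; 2 h settle, compound pin-transfer, 48 h at 37 degrees C. CellTiter-Glo 10 min RT, luminescence. Normalized to DMSO and media-only wells.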
DT40 TDP1 CPT: DT40-hTDP1 cell growth loss with CPT; chicken DT40 Tdp1-/-;hTDP1 cells + 20 nM CPT, ATP luminescence, 48 h; actives 12% (n = 420,000); Potency, µM (top dose mostly 46.2 µM), for the others: at the highest dose activity change, negative = growth inhibition, hits mostly inhibitors; also: % is scaled to controls: 0 for no effect and ±100 for the full control effect; nearly all actives have a fitted effect of over 55% in size
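Cell growth measured by CellTiter-Glo luminescence after a minimum 48 h, 37 C compound exposure with 20 nM CPT in Tdp1-knockout DT40 cells stably expressing hTDP1, seeded 400/well; qHTS titration format.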
HT1080 IDH1KD tx: HT-1080 IDH1 knockdown cell toxicity (counter line). Potency, µM (doses to about 46.1 µM), for the others: at the top dose activity, negative = toxicity, hits mostly cytotoxic. actives 2% (n = 360,000). HT-1080 IDH1 knockdown viability, ATP luminescence, 48 h;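 also: 0% = DMSO wells and -100% = cell-free medium wells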
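Cytotoxicity counter-line: IDH1KD HT-1080, 48 h, CellTiter-Glo. Curves classed by r2, magnitude and activity.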
HepG2 viability: kills HepG2 cells in TGF-b inhibitor counter-screen; HepG2 CAGA-GFP viability, ATP luminescence, 18 h; Potency, µM (series often up to 46.1 µM), for the others: at the top dose activity change, negative = cytotoxicity, most hits filed as cytotoxic; actives 0.76% (n = 410,000)
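CellTiter-Glo luminescence gave cytotoxicity after 18 hours at 37 degrees C. The cells were HepG2 CAGA-GFP in 1% FBS DMEM, stimulated with 500 pg/mL TGF-beta after compound addition. %Activity was normalised to no-cell wells (complete cell-killing) and DMSO (no toxicity), and curves were fitted and classified.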
Starred values were filed as active, the others as inactive; ? = inconclusive; · = no result given; ! = not active in a repeat; [ ] = dose if it differs, or a comment. Sampled rows, rich in hits. Any-hit rate of the full collection: about 17%. Calls follow the shape of the dose curve; as a rule, active = well fitted curve in the direction sought with a large enough effect; inconclusive = small, poorly fitted or top-dose-only effect, or another doubt; inactive = no such curve, though single readings can be large; an effect the other way counts as inactive or inconclusive. Potency is read from the fitted curve at half-maximal effect.

SMILES	TDP1 cell noCPT	TGFb SMAD3 inh	HT1080-NT tox	DT40 TDP1 CPT	HT1080 IDH1KD tx	HepG2 viability
Nc1ncnc2c1nc(Cl)n2[C@@H]1O[C@H](CO)[C@@H](O)[C@@H]1O	5µM*	?	·	1µM*	·	-92%
O=C(CSc1nc2sc3c(c2c(=O)n1-c1ccccc1)CCCC3)NCc1ccco1	?	-3%	-5%	15µM*	-2%	-18%
Cc1cc2[nH]c3c4ccccc4nc(C)c3c2cc1C	2.6µM*	13µM*	15µM*	3.7µM*	?	18µM*
COc1cccc(C(=O)NC2CC3CCCC(C2)N3S(=O)(=O)c2ccccc2)c1 (stereo not drawn)	12µM*	?	-18%	13µM*	-2%	-25%
COc1cccc(Cn2c(=O)c(C)nc3cnc(N4CCOCC4)nc32)c1	-14%	·	·	10%	·	·
CC1CCN(S(=O)(=O)c2ccc(C(=O)Nc3nc4ccc(F)cc4s3)cc2)CC1	-30%	3%	·	?	·	-7%
Cc1ccccc1NC(=O)Cn1nc(-c2ccccc2)nc(Cc2ccccc2)c1=O	-26%	-2%	·	10%	·	5%
CC(NC(=O)/C(C#N)=C1\N=C(NC(=O)c2cccs2)c2ccccc21)c1ccccc1 (stereo not drawn)	16µM*	?	-9%	?	-14%	10%
CN(Cc1ccccc1)C(=O)c1cc(-c2cccc(Cl)c2)on1	?	?	·	23µM*	·	-32%
O=C(CSc1ncnc2c1cnn2CCc1ccccc1)Nc1cccc(C(F)(F)F)c1	23µM*	?	?	?	?	-26%
CCc1ccc(NC(=O)C(Cc2ccccc2)NS(=O)(=O)c2ccc3c(c2)CCN3C(C)=O)cc1 (stereo not drawn)	?	?	·	?	·	-31%
COc1ccc2nc3cc(Cl)ccc3c(Nc3cc(C(C)C)c(O)cc3C)c2c1	?	?	21µM*	23µM*	?	-70%
Cc1cc2c3c(c1C)C1(C(=O)N3C(C)(C)CC2C)C(C#N)=C(N)Oc2cc(O)ccc21 (stereo not drawn)	?	?	?	?	?	-39%
CN(Cc1ccco1)C(=O)c1ccc(CNS(=O)(=O)c2ccc3c(c2)C(C)(C)C(=O)N3C)cc1	-29%	-6%	1%	-6%	-1%	-18%
O=C(Nc1cccc(Br)c1)Nc1nc2c(s1)CCCCCC2	8.2µM*	11µM*	·	7.3µM*	·	-18%
c1ccc(Nc2c3c(nc4ccccc24)CCC3)cc1	15µM*	?	-8%	5.2µM*	?	-15%
COc1ccc(C(C)NC(=O)Cc2cccs2)cc1OC (stereo not drawn)	13%	0%	9%	-2%	14%	-2%
CC1COCC(C)N1C(=O)c1cccnc1 (stereo not drawn)	-24%	3%	3%	-2%	9%	4%
Clc1cccc2c1Sc1ccccc1CC2N1CCNCC1 (stereo not drawn)	18µM*	?	23µM*	18µM*	18µM*	-110%
COCCCNC(=O)c1c(N)n(/N=C/c2cccs2)c2nc3ccccc3nc12	?	4%	-4%	18µM*	-1%	-15%
COc1ccc(CNn2c(-c3ccccc3F)nc3ccccc3c2=O)cc1OC	18µM*	-9%	0%	?	2%	-12%
COc1ccc(CCNC(=O)c2cnn(-c3nccc(-c4ccco4)n3)c2C)cc1	-21%	·	·	18%[9.04 µM]	·	·
CC(C)CC1C(=O)N(Cc2cn(CCC3OCCO3)nn2)CCS(=O)(=O)N1Cc1ccc(-c2cccc(N(C)C)c2)cc1 (stereo not drawn)	21µM*	-19%	?	?	-27%	-20%
CCCN[C@H]1CCc2nc(N)sc2C1	17µM*!	4%	9%	?	-2%	-26%
O=C(NCCCN1CCCC1=O)c1ccc2c(=O)n(-c3ccccc3F)c(=S)[nH]c2c1	-21%	-21%	19%	-16%	9%	-13%
SMILES	TDP1 cell noCPT	TGFb SMAD3 inh	HT1080-NT tox	DT40 TDP1 CPT	HT1080 IDH1KD tx	HepG2 viability
COc1ccc(Nc2c3ccccc3nc3ccccc23)cc1	?	?	9.2µM*	?	12µM*	-36%
Cc1onc(-c2ccccc2)c1C(=O)OCC(=O)Nc1cc(S(=O)(=O)N2CCOCC2)ccc1Cl	23µM*	-25%	?	23µM*	-20%	-18%
O=C(COC(=O)C1CCC(=O)N1)Nc1cccc([N+](=O)[O-])c1 (stereo not drawn)	-16%	-10%	-2%	-9%	-3%	-9%
COc1ccc(CCNC(=O)CCc2c(C)nc3nc(C)nn3c2C)cc1OC	17%	28%	·	7%	·	3%
Fc1ccc(/C=C/c2ccc3ccccc3n2)cc1	2.8µM*	?	·	2.8µM*	·	-30%
CC(=O)c1ccc(N2CCN(S(=O)(=O)c3csc(C(N)=O)c3)CC2)cc1	6%	13%	-27%	-2%	?	-9%
Cc1ccccc1C(=O)NN1C(=O)CSC1=S	7%	-3%	1%	-1%	3%	4%
COc1cc(C(=O)c2ccccc2)c(OC)cc1C(=O)Nc1ccc(O)cc1	-11%	-1%	-1%	3%	-17%	-8%
O=C(O)c1ccc(N2CC3CC(C2)c2cccc(=O)n2C3)c(NS(=O)(=O)c2cccc(C(F)(F)F)c2)c1 (stereo not drawn)	?	2%	0%	-3%	19%	-18%
Cc1ccccc1NC(=O)COC(=O)c1ccccc1OCC(=O)Nc1ccc(Br)cc1	5%	8%	·	-4%	·	2%
O=C(NCCn1cc(SCc2ccc(F)cc2)c2ccccc21)c1c(F)cccc1F	?	?	?	?	-13%	-6%
CCC(C)(C)n1nnnc1C(c1ccc(C)cc1)N1CCCC1 (stereo not drawn)	-26%	-16%	6%	-6%	0%	-2%
CC1c2cc3c(cc2CCN1C(=O)c1cccc(F)c1)OCCCO3 (stereo not drawn)	?	?	?	21µM*	?	0%
CCC(C)Oc1nc(C)cc(C)c1S(=O)(=O)c1ccccc1C (stereo not drawn)	16µM*	?	-1%	?	-4%[9.24 µM]	0%
CC(=O)Nc1ccc(NC(=O)CCS(=O)(=O)c2ccc3c(c2)CC(=O)N3C)cc1	-9%	-3%	·	-2%	·	-18%
